Reference: PubChem BioAssay AID1159580 (chemical genetic matrix, 2015)
Values joined by “and” are separate entries in the source; they are usually repeats but may differ in a detail not shown here. Equal entries are not always repeated. The whole screen tested about 5,500 compounds, of which about 2,000 (36%) were called active. Roughly 18% stayed inconclusive and do not appear here. Rule as the data show it: active = normalized growth mostly below about 0.91 (no sharp cut-off); inconclusive = no clear call, values can overlap the other calls; inactive = mostly above about 0.92. Some of the results follow.

Experiment: chemical genetic growth profiling, strain panel (AID 1159580);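 also: tested at 20 µM; growth read once vehicle control cultures reached saturation at 30 °C; 1 = growth at the plate median or of vehicle wells; lower values mean less growth of the strain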
Details: S. cerevisiae deletion strains, growth OD

Measured: normalized growth

CC1(C)[C@@H]2CC[C@@]1(C)C(=O)C2
inactive: locus YAL013W, strain DEP1, stronger effect = lower value 0.962 | locus YAL021C, strain ccr4, stronger effect = lower value 0.97 | locus YAL026C, strain drs2, stronger effect = lower value 1.03 | locus YAL030W, strain snc1, stronger effect = lower value 1.02 | locus YBL061C, strain skt5, stronger effect = lower value 1.02 | locus YBR009C, strain hhf1, stronger effect = lower value 1.01 | locus YBR021W, strain FUR4, stronger effect = lower value 1 | locus YBR023C, strain chs3, stronger effect = lower value 1.01 | locus YBR171W, strain sec66, stronger effect = lower value 1.02 | locus YBR229C, strain ROT2, stronger effect = lower value 0.99 | locus YBR231C, strain swc5, stronger effect = lower value 1.01 | locus YBR279W, strain paf1, stronger effect = lower value 0.993 | locus YCL011C, strain gbp2, stronger effect = lower value 1 | locus YCL016C, strain dcc1, stronger effect = lower value 0.987 | locus YCL029C, strain bik1, stronger effect = lower value 1 | locus YCL061C, strain MRC1, stronger effect = lower value 1.02 | locus YCL069W, strain vba3, stronger effect = lower value 1.02 | locus YCR088W, strain abp1, stronger effect = lower value 1.01 | locus YDL005C, strain med2, stronger effect = lower value 1.01 | locus YDL035C, strain GPR1, stronger effect = lower value 1.01 | locus YDL040C, strain nat1, stronger effect = lower value 1 | locus YDL074C, strain BRE1, stronger effect = lower value 1.02 | locus YDL101C, strain DUN1, stronger effect = lower value 1 | locus YDL134C, strain PPH21, stronger effect = lower value 0.994 | locus YDL185W, strain tfp1, stronger effect = lower value 1 | locus YDL192W, strain arf1, stronger effect = lower value 1 | locus YDR001C, strain nth1, stronger effect = lower value 1.01 | locus YDR069C, strain doa4, stronger effect = lower value 1.02 | locus YDR101C, strain arx1, stronger effect = lower value 0.995 | locus YDR137W, strain rgp1, stronger effect = lower value 1.02 | locus YDR159W, strain sac3, stronger effect = lower value 1.06 | locus YDR162C, strain NBP2, stronger effect = lower value 1.01 | locus YDR195W, strain ref2 0.972 | locus YDR297W, strain sur2, stronger effect = lower value 1.02 | locus YDR318W, strain mcm21, stronger effect = lower value 0.996 | locus YDR334W, strain swr1, stronger effect = lower value 1.01 | locus YDR335W, strain msn5, stronger effect = lower value 0.993 | locus YDR388W, stronger effect = lower value 1.01 | locus YDR392W, strain spt3, stronger effect = lower value 0.902 | locus YDR502C, strain sam2, stronger effect = lower value 0.995 | locus YEL003W, strain gim4, stronger effect = lower value 1.01 | locus YEL037C, strain rad23, stronger effect = lower value 1 | locus YEL061C, strain CIN8 (second series), stronger effect = lower value 1 | locus YEL061C, strain CIN8, stronger effect = lower value 1 | locus YER015W, strain faa2, stronger effect = lower value 1.01 | locus YER016W, strain bim1, stronger effect = lower value 1.01 | locus YER110C, stronger effect = lower value 1.01 | locus YER111C, strain swi4, stronger effect = lower value 1.01 | locus YER155C, strain BEM2 (second series), stronger effect = lower value 1.02 | locus YER155C, strain BEM2, stronger effect = lower value 0.982 | locus YER167W, strain BCK2, stronger effect = lower value 0.992 | locus YFR010W, strain ubp6, stronger effect = lower value 1.02 | locus YGL078C, strain dbp3, stronger effect = lower value 0.996 | locus YGL086W, strain mad1, stronger effect = lower value 0.995 | locus YGL167C, strain pmr1, stronger effect = lower value 1.01 | locus YGL173C, strain kem1, stronger effect = lower value 1.03 | locus YGL227W, strain vid30, stronger effect = lower value 1.01 | locus YGL240W, strain doc1, stronger effect = lower value 1.01 | locus YGL248W, strain PDE1, stronger effect = lower value 0.99 | locus YGL253W, strain hxk2, stronger effect = lower value 1.02 | locus YGR078C, strain PAC10, stronger effect = lower value 1.01 | locus YGR135W, strain pre9, stronger effect = lower value 0.996 | locus YGR252W, strain gcn5, stronger effect = lower value 0.937 | locus YHR013C, strain ard1, stronger effect = lower value 0.991 | locus YHR027C, strain rpn1, stronger effect = lower value 1.02 | locus YHR030C, strain SLT2, stronger effect = lower value 1 and 1.03 | locus YHR079C, strain IRE1 (second series), stronger effect = lower value 0.997 | locus YHR079C, strain IRE1, stronger effect = lower value 1.05 | locus YHR094C, strain hxt1, stronger effect = lower value 1 | locus YHR129C, strain ARP1, stronger effect = lower value 1 | locus YHR142W, strain chs7, stronger effect = lower value 0.989 | locus YHR200W, strain rpn10, stronger effect = lower value 1 | locus YIL066C, strain RNR3, stronger effect = lower value 1.03 | locus YIL073C, strain SPO22, stronger effect = lower value 1.02 | locus YIL125W, strain kgd1, stronger effect = lower value 1 | locus YIR030C, strain dcg1, stronger effect = lower value 0.996 | locus YJL092W, strain hpr5, stronger effect = lower value 1.01 | locus YJL095W, strain BCK1 (second series), stronger effect = lower value 1.01 | locus YJL095W, strain BCK1, stronger effect = lower value 1.02 and 1.05 | locus YJL115W, strain asf1, stronger effect = lower value 1.01 | locus YJL129C, strain trk1, stronger effect = lower value 1.03 | locus YJL134W, strain LCB3, stronger effect = lower value 0.995 | locus YJL154C, strain vps35, stronger effect = lower value 1.01 | locus YJL164C, strain tpk1, stronger effect = lower value 0.98 | locus YJL166W, strain qcr8, stronger effect = lower value 1.03 | locus YJL168C, strain set2, stronger effect = lower value 1.01 | locus YJL187C, strain SWE1 (second series), stronger effect = lower value 1.01 | locus YJL187C, strain SWE1, stronger effect = lower value 1 | locus YJR043C, strain POL32, stronger effect = lower value 1.01 | locus YJR066W, strain TOR1, stronger effect = lower value 0.973 | locus YKL009W, strain mrt4, stronger effect = lower value 0.987 | locus YKL068W, stronger effect = lower value 0.992 | locus YKL085W, strain MDH1 (second series), stronger effect = lower value 1.01 | locus YKL085W, strain MDH1, stronger effect = lower value 1.01 | locus YKL160W, strain elf1, stronger effect = lower value 0.976 | locus YKR001C, strain vps1, stronger effect = lower value 0.992 | locus YKR026C, strain gcn3, stronger effect = lower value 1.01 | locus YKR091W, strain srl3, stronger effect = lower value 0.996 | locus YLL001W, strain dnm1, stronger effect = lower value 0.962 | locus YLL026W, stronger effect = lower value 1.01 | locus YLL041C, strain sdh2, stronger effect = lower value 1.01 | locus YLR027C, strain aat2, stronger effect = lower value 1.01 | locus YLR039C, strain RIC1, stronger effect = lower value 1.03 | locus YLR058C, strain SHM2, stronger effect = lower value 1 | locus YLR102C, strain apc9, stronger effect = lower value 0.992 | locus YLR113W, strain HOG1, stronger effect = lower value 1.05 | locus YLR221C, strain rsa3, stronger effect = lower value 1.05 | locus YLR258W, strain gsy2, stronger effect = lower value 0.986 | locus YLR262C, strain YPT6 (second series), stronger effect = lower value 1.01 | locus YLR262C, strain YPT6, stronger effect = lower value 1.05 | locus YLR268W, strain sec22, stronger effect = lower value 0.987 | locus YLR320W, strain mms22, stronger effect = lower value 1.04 | locus YLR330W, strain CHS5, stronger effect = lower value 0.996 | locus YLR342W, strain FKS1 (second series), stronger effect = lower value 1.02 | locus YLR342W, strain FKS1, stronger effect = lower value 1.01 | locus YLR357W, strain rsc2, stronger effect = lower value 0.993 | locus YLR370C, strain arc18, stronger effect = lower value 1.01 | locus YLR371W, strain rom2, stronger effect = lower value 1 | locus YLR384C, strain iki3, stronger effect = lower value 1.02 | locus YLR418C, strain cdc73, stronger effect = lower value 0.994 | locus YML016C, strain PPZ1, stronger effect = lower value 0.997 | locus YML032C, strain rad52, stronger effect = lower value 1 | locus YML120C, strain ndi1, stronger effect = lower value 0.981 | locus YML124C, strain tub3, stronger effect = lower value 1.01 | locus YMR058W, strain fet3, stronger effect = lower value 1.03 | locus YMR078C, strain ctf18, stronger effect = lower value 1.01 | locus YMR125W, strain sto1, stronger effect = lower value 0.987 | locus YMR129W, stronger effect = lower value 1 | locus YMR205C, strain PFK2, stronger effect = lower value 1 | locus YMR223W, strain ubp8, stronger effect = lower value 1 | locus YMR231W, strain pep5, stronger effect = lower value 1.01 | locus YMR307W, strain GAS1, stronger effect = lower value 0.98 | locus YNL067W, strain RPL9B, stronger effect = lower value 1 | locus YNL071W, strain lat1, stronger effect = lower value 1.01 | locus YNL183C, strain NPR1, stronger effect = lower value 0.985 | locus YNL209W, strain ssb2, stronger effect = lower value 0.991 | locus YNL233W, strain BNI4, stronger effect = lower value 1.01 | locus YNL248C, strain rpa49, stronger effect = lower value 1.04 | locus YNL250W, strain rad50, stronger effect = lower value 1.03 | locus YNL271C, strain bni1, stronger effect = lower value 1 | locus YNL298W, strain CLA4, stronger effect = lower value 0.99 | locus YNL307C, strain MCK1, stronger effect = lower value 0.997 | locus YNL322C, strain KRE1 (second series), stronger effect = lower value 1.01 | locus YNL322C, strain KRE1, stronger effect = lower value 0.985 | locus YNR049C, strain mso1, stronger effect = lower value 1.01 | locus YNR052C, strain pop2, stronger effect = lower value 0.999 | locus YOL012C, strain htz1 1.32 | locus YOL147C, strain pex11, stronger effect = lower value 1 | locus YOR001W, strain rrp6, stronger effect = lower value 1.07 | locus YOR061W, strain CKA2, stronger effect = lower value 1.01 | locus YOR069W, strain VPS5, stronger effect = lower value 1 | locus YOR070C, strain gyp1, stronger effect = lower value 1.03 | locus YOR080W, strain dia2, stronger effect = lower value 1.01 | locus YOR083W, strain WHI5, stronger effect = lower value 0.973 | locus YOR106W, strain vam3, stronger effect = lower value 0.991 | locus YOR136W, strain idh2, stronger effect = lower value 0.991 | locus YOR144C, strain elg1, stronger effect = lower value 0.996 | locus YOR184W, strain ser1, stronger effect = lower value 0.992 | locus YOR231W, strain MKK1, stronger effect = lower value 1.05 | locus YOR265W, strain rbl2, stronger effect = lower value 1 | locus YOR270C, strain vph1, stronger effect = lower value 1.06 | locus YOR290C, strain snf2, stronger effect = lower value 0.969 | locus YOR316C, strain cot1, stronger effect = lower value 0.999 | locus YPL051W, strain arl3, stronger effect = lower value 0.997 | locus YPL055C, strain LGE1, stronger effect = lower value 1 | locus YPL078C, strain atp4, stronger effect = lower value 0.966 | locus YPL106C, strain sse1, stronger effect = lower value 1.01 | locus YPL240C, strain hsp82, stronger effect = lower value 1.01 | locus YPL241C, strain CIN2, stronger effect = lower value 1 | locus YPL256C, strain CLN2, stronger effect = lower value 1.01 | locus YPR119W, strain clb2, stronger effect = lower value 0.998 | locus YPR141C, strain kar3, stronger effect = lower value 0.986 | locus YPR163C, strain tif3, stronger effect = lower value 0.999 | locus YPR167C, strain met16, stronger effect = lower value 1 | strain wtn01, stronger effect = lower value 0.987
